The record followed here is PubChem BioAssay (NCI).

This is part of a sample that, as a whole, favours compounds with a hit. Of some 83,000 tested, about 20% had one in any assay.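 Testing used 96-well plates and a 48-hour single-concentration exposure. Example: -40 means 40% of the starting cells died.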 Values without a mark were called inactive. Active and inactive are the calls of the source. Rule for the calls: active = growth percent below 10; inactive = the rest.

Test in all cases: NCI-60 one-dose screen, 48 h (100 = growth as untreated, 0 = no growth, -100 = all killed)
What all share (details): 10 µM unless noted

The test system of experiment [1] is NCI-H23 lung.
Experiment [2] has as its system NCI-H226 lung.
Experiment [3] deals with NCI-H322M lung.
Experiment [4] relates to HOP-62 NSCLC.
Experiment [5] concerns NCI-H460 lung.
Experiment [6] deals with HOP-92 NSCLC.
Experiment [7] concerns A549/ATCC NSCLC.
The subject of experiment [8] is 786-0 renal.
Experiment [9] deals with COLO 205 colon.
Experiment [10] deals with DU-145 prostate.
Experiment [11] deals with K-562 leukemia.
For experiment [12], the system named is MALME-3M melanoma.
Experiment [13] concerns MDA-MB-231 breast.
In experiment [14] the test system is RXF 393 renal.
The test system of experiment [15] is SF-268 CNS.
Experiment [16] relates to SF-295 CNS.
In experiment [17] the test system is SF-539 CNS.
The subject of experiment [18] is UACC-257 melanoma.
In experiment [19] the test system is M14 melanoma.
Experiment [20] relates to NCI-H522 lung.

`c1ccc(CNc2ccc3nc(CCC4CCCCC4)[nH]c3c2)cc1`: the growth in experiment [1] was 68.2%; in experiment [2] it was 71.4%; in experiment [3], 86.7%; in experiment [4], 80.1%; in experiment [5], 78.1%; in [6], 44.7%. The growth in experiment [7] is 72.5%; in experiment [8] it was 62.2%; in experiment [9], 1.16% (active); in [10] it was 80.1%; in [11], 14.6%; in experiment [12], 58.3%. Also, the growth in experiment [13] is 77.7%; in [14], 66.5%; in [15], 79.8%; in experiment [16] it was 81%; in experiment [17] it was 82.1%; in experiment [18], 74.2%. Besides, the growth in [19] is 76.2%.

As to `CCCCCCCCn1ccc2cc(NC(=O)Cn3cc(CN4CCN(CC)CC4)nn3)ccc21`, the growth is 105% in experiment [1]; 98.3% in experiment [2]; 78.3% in experiment [3]; 89.8% in experiment [4]; 13.8% in [5]; 54.7% in [6]. Further, the growth in experiment [7] is 64%; in experiment [8] it was 57.9%; in [9], -70.2% (active); in experiment [10], 90.6%; in experiment [11], 3.41% (active); in [12], -11.1% (active). Also, the growth in experiment [13] was 45.8%; in [14] it was 67.7%; in experiment [15], 76.7%; in experiment [16] it was 13.7%; in [17] it was 82.7%; in [18], 79.4%. The growth in experiment [19] is -64.3% (active).

As to `O=C(Nc1nc(C(=O)N2CCN(C(c3ccccc3)c3ccccc3)CC2)cs1)c1ccc(NC2CCCCC2)c([N+](=O)[O-])c1`, the growth was 77.2% in experiment [1]; 60.1% in experiment [2]; 91.6% in [3]; 90.9% in experiment [4]; 99.6% in experiment [5]; 67.3% in experiment [20]. In addition, the growth in experiment [7] is 93.2%; in experiment [8], 87.7%; in experiment [9], 103%; in [10], 98.9%; in experiment [11], 83.9%; in experiment [12], 89.4%. Moreover, the growth in [13] was 70.5%; in experiment [14], 85%; in experiment [15], 86.3%; in [16] it was 69.9%; in experiment [17], 93.3%; in experiment [18], 89.4%. The growth in experiment [19] was 77.8%.

As for `O=S(=O)(c1ccccc1)N1CCCN(c2nc(-c3ccccc3)nc3nc(-c4ccccc4)oc23)CC1`, the growth in experiment [1] was 107%; in experiment [2], 109%; in experiment [3], 96%; in experiment [4] it was 104%; in experiment [5], 110%; in experiment [20] it was 98.5%. Also, the growth was 105% in experiment [7]; 102% in experiment [8]; 116% in experiment [9]; 119% in [10]; 110% in experiment [11]; 105% in experiment [12]. Besides, the growth in experiment [13] was 108%; in experiment [14], 115%; in [15], 111%; in experiment [16], 105%; in experiment [17] it was 104%; in experiment [18] it was 109%. Moreover, the growth in experiment [19] is 109%.

Regarding `COC(c1ccc2ccccc2c1)C(C)C(F)F` (centres undefined), the growth in [1] is 95.7%; in [2], 100%; in experiment [3], 99.6%; in experiment [4] it was 86.7%; in [5], 111%; in experiment [20] it was 86.9%. Besides, the growth in experiment [7] is 96.8%; in [8], 90.5%; in experiment [9], 112%; in experiment [10] it was 110%; in [11] it was 97.1%; in [12], 99.5%. Moreover, the growth in experiment [13] was 111%; in experiment [14] it was 106%; in experiment [15], 100%; in [16], 97.1%; in experiment [17] it was 95.2%; in experiment [18], 91.3%. Moreover, the growth in experiment [19] is 99.1%.

As for `CCNC(=O)Oc1ccc(/C(=C(/C)Cc2ccc(OC)cc2)c2ccc(OCCN3CCCCCC3)cc2)cc1`, the growth in experiment [1] was 75.9%; in [2], 96.2%; in experiment [3] it was 95.5%; in [4] it was 84.4%; in experiment [5], 30.6%; in experiment [20], 54.2%. Further, the growth in experiment [7] was 54.9%; in [8] it was 72%; in experiment [9], 28.7%; in [10], 92.2%; in experiment [11], 5.8% (active); in experiment [12], 109%. Besides, the growth was 64.1% in experiment [13]; 68.3% in [14]; 74.5% in [15]; 88.4% in experiment [16]; 96.4% in experiment [17]; 76.7% in experiment [18]. In addition, the growth in experiment [19] was 68.3%.
